Experiment [1] has as its system Human papillomavirus type 1a protein E7 (residues 44-93). Briefly: HPV1a E7 fragment binders on microarrays, primary screen, biochemical, small-molecule microarray, residues 44-93, 635 nm fluorescence (AID 1108).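 Further: E7 fragment applied at 1 µg/mL in TBST for 1 h at 4 C; score combines spot fluorescence with its signal to noise ratio.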 Conditions: small-molecule microarray binding, fluorescence 635 nm; higher = more signal.
Experiment [2] is described as follows: modulators of HCV replicon luciferase signal, primary screen, HCV replication inhibitor project, Huh7 cells, luciferase reporter (AID 1109).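 Further: huh7 hepatoma cells harbouring a luciferase neomycin HCV replicon reporter; luciferase luminescence as measure of HCV replicon replication; test concentration not given here.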 To be noted: 48 h, higher = more signal. On the technique in general: A replicon is a self-replicating genome or part of one, used to study replication in cells.
Experiment [3] has as its target Left-right determination factor 2 (Homo sapiens) (UniProt O00292). Briefly: LEFTY2 binders on small-molecule microarrays, primary screen, biochemical, small-molecule microarray, 635 nm fluorescence scan (AID 1110). To be noted: LEFTY2 binding, higher = more signal.
Experiment [4] has as its target Calmodulin-1 (Homo sapiens) (UniProt P0DP23). In words: CALM1 binders on microarrays, EGTA buffer, profiling panel, biochemical, small-molecule microarray, Cy5-labelled CALM1 (AID 1111).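 Further: labelled calmodulin applied in Tris saline Tween buffer holding calcium plus EGTA and DTT.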 To be noted: Cy5-CALM1 binding fluorescence, higher = more signal.
Experiment [5] has the same target. In words: calcium-bound CALM1 binders on microarrays, profiling panel, artefact control for SMM control-protein annotation, biochemical, small-molecule microarray, Cy5-labelled CALM1, plus calcium (AID 1112).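 Further: score merges spot fluorescence with signal to noise from triplicate slides.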 Conditions: Cy5-CALM1 binding fluorescence, higher = more signal.
The nature of experiment [6]: small-molecule microarray binders of probe aWnt5a, primary screen, biochemical, biotinylated probe, 635/667 nm fluorescence (AID 1113).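 Further: score merges 667 nm fluorescence intensity with signal-to-noise per printed feature.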 To be noted: higher = more signal.
Experiment [7] can be described thus: small-molecule microarray binders of probe aShh, primary screen, biochemical, biotinylated probe, 635/667 nm fluorescence (AID 1114).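 Further: probe is biotin-labelled aShh protein from a stem cell growth factor screen; measures binding of labelled protein to compounds printed on the slide; score merges feature fluorescence at 667 nm with signal-to-noise.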 To be noted: higher = more signal.
Experiment [8] is described as follows: small-molecule microarray binders of probe aNog, primary screen, biochemical, biotinylated probe, 635/667 nm fluorescence (AID 1115).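 Further: probe is biotinylated aNog protein used at 0.15 µg/mL for 1 h at 4 C; z-score combines 667 nm fluorescence of each spot with its signal to noise.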 Conditions: higher = more signal.
For experiment [9], the target named is Torsin-1A-interacting protein 1 (Homo sapiens) (UniProt Q5JTV8). Briefly: LAP1 binders from COS7 cell lysate, primary screen, small-molecule microarray, 635/667 nm fluorescence (AID 1116). To be noted: COS7-hLAP1 lysate binding, 635 nm fluorescence, higher = more signal.
The target of experiment [10] is Alpha-bungarotoxin (Bungarus multicinctus) (UniProt P60615). In words: alpha-bungarotoxin binders on microarray, profiling panel, artefact control for SMM control protein annotation, biochemical, small-molecule microarray, Alexa647 label, 635/667 nm fluorescence (AID 1117). To be noted: alpha-BTX-A647 binding fluorescence, higher = more signal.
For another experiment, the target named is Albumin (Bos taurus) (UniProt P02769). In words: bovine serum albumin binders on microarray, profiling panel, artefact control for SMM control protein annotation, biochemical, small-molecule microarray, Alexa647 label, 635/667 nm fluorescence (AID 1118).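 Further: score merges 667 nm emission intensity and signal-to-noise per printed compound spot.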 To be noted: BSA-A647 binding, fluorescence 635 nm, higher = more signal.
Experiment [11] is described as follows: small-molecule microarray binders of probe aXIP, primary screen, biochemical, NeuroSMM set, 635/667 nm fluorescence (AID 1119).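 Further: probe is the protein aXip251-270 applied at 1 µg/mL to compound-printed slides; binding of probe to printed compounds measured as 667 nm fluorescence plus signal to noise.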 Conditions: higher = more signal, called active from +8 up or from −8 down.
Experiment [12] is described as follows: small-molecule binders of probe aNOTCH3, primary screen, biochemical, small-molecule microarray, 635/667 nm fluorescence (AID 1120).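 Further: probe is a biotin-tagged antibody raised against NOTCH3 rather than NOTCH3 protein; score merges spot fluorescence near 667 nm with spot signal to noise.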 To be noted: higher = more signal.
The nature of experiment [13]: small-molecule binders of probe aNOTCH2, primary screen, biochemical, small-molecule microarray, 635/667 nm fluorescence (AID 1121).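 Further: score merges feature fluorescence read at 667 nm with its signal to noise.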 Conditions: higher = more signal.
Experiment [14] has as its target Carbonic anhydrase 2 (Homo sapiens) (UniProt P00918). Briefly: CAII small-molecule binders, profiling panel, biochemical, small-molecule microarray, Alexa647-labelled CAII (AID 1122). To be noted: CAII-A647 binding fluorescence, higher = more signal.
Experiment [15] is described as follows: COS7 lysate on small-molecule microarray, probe aHis, 635 nm (AID 1123).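 Further: z-score combines 667nm fluorescence intensity with signal-to-noise per printed compound spot.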 To be noted: COS7 cell lysate, fluorescence, higher = more signal.
The nature of experiment [16]: compound binding in COS7 lysate, probe aLAP1, primary screen, cell lysate, small-molecule microarray (AID 1124).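 Further: lysate comes from COS7 cells expressing LAP1 and is applied at 0.3 µg/mL; score merges spot fluorescence near 667 nm with signal-to-noise over triplicate slides.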 Conditions: probe aLAP1, fluorescence, higher = more signal.
In the next experiment the test system is Sam68 (KHDRBS1). In words: Sam68 small-molecule binders, primary screen, biochemical, small-molecule microarray, 635 nm fluorescence (AID 1125).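 Further: score merges 667 nm channel intensity with signal to noise over triplicate slides.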 To be noted: small-molecule microarray binding, higher = more signal.
Experiment [17] has as its system Chordin-like protein 2 (CHRDL2). Briefly: CHRDL2 small-molecule binders, primary screen, biochemical, small-molecule microarray, 635 nm fluorescence (AID 1126).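 Further: printed compound slides probed with Chrdl2 protein at 4 µg/mL for 1 h at 4 C; score merges 667 nm emission intensity with signal to noise over three replicate slides.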 Conditions: small-molecule microarray binding, fluorescence 635 nm; higher = more signal.
Experiment [18] deals with Concanavalin-A (Canavalia ensiformis) (UniProt P02866). In words: ConA small-molecule binders, primary screen, artefact control for SMM control protein annotation, biochemical, small-molecule microarray, Alexa647 label, 635 nm (AID 1127).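 Further: z combines 667 nm emission intensity with signal-to-noise across three replicate slides.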 Conditions: ConA-A647 binding fluorescence, higher = more signal.

Structures are written as SMILES. Calls of active or inactive are those of the source.

Chain of Alpha-bungarotoxin (Bungarus multicinctus) (P60615 whole entry, looked up): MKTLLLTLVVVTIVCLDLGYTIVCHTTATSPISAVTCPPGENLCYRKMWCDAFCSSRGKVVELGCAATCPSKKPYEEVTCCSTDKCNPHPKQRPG
Chain of Left-right determination factor 2 (Homo sapiens) (O00292 whole entry, looked up): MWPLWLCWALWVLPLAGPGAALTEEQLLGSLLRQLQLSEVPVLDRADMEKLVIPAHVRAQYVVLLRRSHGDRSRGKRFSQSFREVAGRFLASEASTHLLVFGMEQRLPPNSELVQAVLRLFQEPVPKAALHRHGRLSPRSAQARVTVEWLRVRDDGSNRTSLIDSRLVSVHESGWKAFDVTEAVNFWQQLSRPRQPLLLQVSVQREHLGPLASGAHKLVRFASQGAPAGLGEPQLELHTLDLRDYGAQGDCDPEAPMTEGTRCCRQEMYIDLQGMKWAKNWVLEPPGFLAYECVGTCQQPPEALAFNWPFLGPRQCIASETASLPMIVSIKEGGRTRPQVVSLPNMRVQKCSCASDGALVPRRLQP
Chain of Concanavalin-A (Canavalia ensiformis) (P02866 whole entry, looked up): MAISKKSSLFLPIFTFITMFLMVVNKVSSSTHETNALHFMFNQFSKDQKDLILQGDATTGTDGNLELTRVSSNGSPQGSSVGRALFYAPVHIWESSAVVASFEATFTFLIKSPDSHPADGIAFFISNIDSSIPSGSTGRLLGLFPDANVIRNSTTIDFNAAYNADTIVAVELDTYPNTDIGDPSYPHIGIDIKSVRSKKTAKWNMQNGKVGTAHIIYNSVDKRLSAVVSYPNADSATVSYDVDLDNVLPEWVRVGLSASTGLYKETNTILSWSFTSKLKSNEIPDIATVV
Chain of Albumin (Bos taurus) (P02769 whole entry, looked up): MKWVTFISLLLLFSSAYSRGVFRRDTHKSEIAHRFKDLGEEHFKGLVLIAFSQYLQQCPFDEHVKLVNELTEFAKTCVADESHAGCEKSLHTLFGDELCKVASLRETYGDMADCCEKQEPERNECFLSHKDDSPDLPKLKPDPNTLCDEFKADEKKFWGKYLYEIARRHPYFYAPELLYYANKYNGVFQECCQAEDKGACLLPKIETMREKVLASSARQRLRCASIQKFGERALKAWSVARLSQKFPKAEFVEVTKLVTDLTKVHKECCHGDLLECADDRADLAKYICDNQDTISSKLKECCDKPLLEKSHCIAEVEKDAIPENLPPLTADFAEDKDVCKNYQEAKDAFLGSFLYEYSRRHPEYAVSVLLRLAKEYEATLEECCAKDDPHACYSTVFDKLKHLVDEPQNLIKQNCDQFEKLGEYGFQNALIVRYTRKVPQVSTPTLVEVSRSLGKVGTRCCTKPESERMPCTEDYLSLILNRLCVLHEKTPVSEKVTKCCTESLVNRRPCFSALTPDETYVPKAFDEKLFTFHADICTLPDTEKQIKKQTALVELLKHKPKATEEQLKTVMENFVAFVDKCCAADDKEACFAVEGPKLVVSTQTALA
Chain of Torsin-1A-interacting protein 1 (Homo sapiens) (Q5JTV8 whole entry, looked up): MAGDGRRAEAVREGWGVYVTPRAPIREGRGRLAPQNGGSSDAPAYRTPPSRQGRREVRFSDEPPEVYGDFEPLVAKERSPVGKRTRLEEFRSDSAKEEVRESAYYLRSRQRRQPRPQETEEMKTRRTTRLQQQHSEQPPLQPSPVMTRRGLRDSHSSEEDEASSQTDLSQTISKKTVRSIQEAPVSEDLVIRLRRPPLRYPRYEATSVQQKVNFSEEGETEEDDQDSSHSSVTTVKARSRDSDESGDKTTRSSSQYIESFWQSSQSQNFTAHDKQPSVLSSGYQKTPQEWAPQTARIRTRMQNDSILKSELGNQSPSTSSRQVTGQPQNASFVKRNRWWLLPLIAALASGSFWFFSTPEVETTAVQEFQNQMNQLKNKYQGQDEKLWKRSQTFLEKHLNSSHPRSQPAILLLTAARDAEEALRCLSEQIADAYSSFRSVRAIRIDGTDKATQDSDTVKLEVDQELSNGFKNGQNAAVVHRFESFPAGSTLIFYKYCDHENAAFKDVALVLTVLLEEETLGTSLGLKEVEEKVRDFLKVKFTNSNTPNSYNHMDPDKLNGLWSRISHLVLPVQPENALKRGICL

As to `CC(C)CCC[C@@H](C)[C@H]1CC[C@@]2(C)C3=C(CC[C@]12C)[C@@]1(C)CC[C@H](OC(=O)C(C)(C)C)C(C)(C)C1CC3` (stereo not given in full), the composite z-score is 0.506 in [1]; 0.502 in experiment [3]; 0.0548 in experiment [4]; -0.718 in experiment [5]; -0.0792 in [6]; -0.134 in experiment [7]. The composite z-score in [8] was -0.705; in experiment [9] it was -0.0812; in experiment [10] it was 0.448; with Albumin (Bos taurus) it was -0.0648; in [12], -0.0396; in [13], -0.191. Also, the composite z-score in [14] was -0.0485; in experiment [15], 1.25; in [16], -0.0838; with Sam68 (KHDRBS1), 0.657; in experiment [17] it was 0.547; in [18], 0.632. In addition, the z-score in experiment [2] is -0.435. Besides, the composite Z-score in [11] is -0.598 (inactive).

Take `O=C1O[C@H](c2ccccc2)[C@H](c2ccccc2)N2[C@H]1[C@@H](C(=O)N1CCCCCCC1)[C@]1(C(=O)Nc3ccccc31)[C@H]2c1ccc(O)cc1`: the composite z-score in experiment [1] was 1.52; in experiment [3] it was 1.86; in [4], 3.09; in experiment [5] it was 1.64; in experiment [6], 1.63; in [7], 3.71. Besides, the composite z-score is 3.66 in experiment [8]; 5.68 in [9]; 3.36 in experiment [10]; 0.052 in the experiment with Albumin (Bos taurus); 2.34 in experiment [12]; 1.24 in experiment [13]. Further, the composite z-score came to 0.764 in experiment [14]; 4.65 in experiment [15]; 1.65 in [16]; 1.31 in the experiment with Sam68 (KHDRBS1); 1.71 in [17]; 1.17 in experiment [18]. The same molecule displayed a z-score in experiment [2] of -1.09. In addition, in experiment [11], the composite Z-score is 8.41 (active).

Turning to `CCOC(=O)C1=CC[C@@H](c2ccccc2)N(S(=O)(=O)c2ccc(C)cc2)[C@H]1C=C(C)C`, the composite z-score in [1] was 1.45; in experiment [3], 0.407; in [4], 0.808; in [5], -0.0374; in [6] it was 0.055; in experiment [7], 0.199. The composite z-score in [8] is 1.06; in [9], 0.647; in experiment [10], 0.162; with Albumin (Bos taurus), 0.856; in experiment [12], 0.31; in [13] it was -0.0209. The composite z-score in experiment [14] was determined as 0.491; in [15], 2.14; in experiment [16], 0.149; in the experiment with Sam68 (KHDRBS1) it was 1.3; in experiment [17], 0.542; in [18], 0.947. The same molecule came in with a z-score in experiment [2] of -2.21. Moreover, the composite Z-score in experiment [11] is 0.325 (inactive).

For `COc1ccc([Si](C)(C)[C@H]2[C@H](CCn3cc(CCO)nn3)O[C@@]3(C(=O)N(Cc4cccc(N5C(=O)c6cccc7cccc5c67)c4)c4ccccc43)[C@@H]2C)cc1`, the composite z-score in experiment [1] was 1.1; in [3], 0.464; in experiment [4] it was 0.35; in [5], 0.241; in experiment [6], -0.136; in experiment [7] it was 0.131. In addition, the composite z-score in [8] was 1.01; in [9] it was 1.46; in experiment [10] it was 1.07; with Albumin (Bos taurus), 0.451; in experiment [12], 0.0311; in experiment [13] it was -0.0974. Besides, the composite z-score is 0.584 in [14]; 0.791 in experiment [15]; 1.65 in [16]; 1.22 with Sam68 (KHDRBS1); 0.438 in [17]; 1.11 in [18]. Also, in experiment [2], the z-score is -5.14. The composite Z-score in experiment [11] is 0.525 (inactive).

As for `C=C(CCCC)/C(=C/C[C@@H](OC(=O)c1ccncc1)c1ccccc1OCCO)c1cc(C(=O)OC)ccc1OC`, the composite z-score in experiment [1] is 1.4; in [3], 0.0979; in experiment [4] it was -0.154; in [5], -0.351; in experiment [6], -0.0735; in experiment [7] it was -0.0626. Besides, the composite z-score in [8] is -0.518; in experiment [9], 0.603; in [10], 1.93; with Albumin (Bos taurus), 0.865; in experiment [12] it was 0.125; in experiment [13] it was -0.0317. Moreover, the composite z-score in experiment [14] was 0.616; in experiment [15], 1.28; in experiment [16] it was 0.902; in the experiment on Sam68 (KHDRBS1), 1.25; in experiment [17], -0.0027; in [18], -0.251. In experiment [2], this molecule yielded a z-score of -2.61. For the same molecule, the composite Z-score in experiment [11] was -0.0662 (inactive).

`CN1C(=O)C2C=CC(C(O)c3ccc(F)cc3)N(N3CCCCC3)C2C1=O` (stereo not given): the composite z-score in [1] was 0.491; in experiment [3] it was -0.781; in [4], 1.72; in experiment [5] it was 1.23; in experiment [6] it was 0.212; in [7] it was 0.949. Further, the composite z-score is 0.893 in [8]; 2.05 in experiment [9]; 0.164 in [10]; 0.853 in the experiment with Albumin (Bos taurus); 0.29 in experiment [12]; 0.155 in experiment [13]. For the same molecule, the composite z-score in [14] is 0.714; in experiment [15], 1.5; in experiment [16], 0.804; with Sam68 (KHDRBS1), 1.32; in experiment [17], -1.42; in experiment [18], 1.08. In addition, the z-score in experiment [2] stood at 0.269. For the same molecule, the composite Z-score in [11] was -0.908 (inactive).

(Values after PubChem BioAssay.)
